Screening results as filed in PubChem BioAssay.
Only some compounds are listed: those with a hit (about 4% of all), similar ones and a draw of the others.
Mtb bLac sens: beta-lactam sensitization of Mtb H37Rv; M. tuberculosis H37Rv growth with meropenem, percent inhibition; inhibition, % at 25 µM; 330,000 compounds, 0.27% hits; call rule not given here;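 further: growth measured after seven days incubation then overnight dye step; 0% = bacteria only wells and 100% = bacteria with antibiotic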
GDH-TPI counter-1: counter-screen for M. tuberculosis FBA inhibitors: GDH-TPI coupled enzymes. GDH-TPI coupled enzyme counterscreen, NADH absorbance. inhibition, % at 4.8 µM. 360,000 compounds, 1.2% hits; in the data active means inhibition above about 30%;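 further: 0% = DMSO wells and 100% = wells lacking the enzyme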
Rv3671c protease: Rv3671c (M. tuberculosis) protease inhibition; inhibition, % at 5.96 µM; P9WHR9; 320,000 compounds, 0.048% hits; in the data active means inhibition above about 38%;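 further: extracellular domain of Rv3671c used as enzyme; 0% = enzyme with DMSO and 100% = no enzyme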
Target sequence (P9WHR9 whole entry, looked up, the tested form may be a part): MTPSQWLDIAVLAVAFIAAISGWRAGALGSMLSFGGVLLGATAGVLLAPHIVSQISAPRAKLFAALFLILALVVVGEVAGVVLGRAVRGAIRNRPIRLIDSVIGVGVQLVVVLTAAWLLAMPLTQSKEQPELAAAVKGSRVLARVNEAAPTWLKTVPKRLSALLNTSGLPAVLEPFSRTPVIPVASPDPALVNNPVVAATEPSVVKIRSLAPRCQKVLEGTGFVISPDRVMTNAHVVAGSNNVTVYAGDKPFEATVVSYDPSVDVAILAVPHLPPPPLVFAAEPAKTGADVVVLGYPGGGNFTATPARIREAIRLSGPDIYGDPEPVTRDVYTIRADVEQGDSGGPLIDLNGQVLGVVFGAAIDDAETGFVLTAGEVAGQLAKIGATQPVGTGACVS
UGM FP inh: inhibitors of M. tuberculosis UDP-galactopyranose mutase | P9WIQ1 | purified UGM, fluorescence polarization probe displacement | inhibition, % at 10 µM | 320,000 compounds, 0.06% hits | AID 504406; in the data active means inhibition above about 10%, passing the limit was not always enough; inconclusive means no clear call, values can overlap the other calls
RecA intein inh: inhibitors of M. tuberculosis RecA intein splicing. cell-free RecA intein splicing, fluorescence. AID 2221. P9WHJ3. 290,000 compounds, 0.75% hits. inhibition, % (test concentration not listed); in the data active means inhibition above about 30%; inconclusive means no clear call, values can overlap the other calls;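 further: 0% = vehicle wells and 100% = reference inhibitor control wells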
FBA Mtb inh: inhibits M. tuberculosis FBA enzyme; P9WQA3; purified M. tuberculosis FBA, fluorescence read-out; inhibition, % at 1 µM; 360,000 compounds, 2.3% hits;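 further: 0% = vehicle and 100% = reference inhibitor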
Target sequence (P9WQA3 whole entry, looked up): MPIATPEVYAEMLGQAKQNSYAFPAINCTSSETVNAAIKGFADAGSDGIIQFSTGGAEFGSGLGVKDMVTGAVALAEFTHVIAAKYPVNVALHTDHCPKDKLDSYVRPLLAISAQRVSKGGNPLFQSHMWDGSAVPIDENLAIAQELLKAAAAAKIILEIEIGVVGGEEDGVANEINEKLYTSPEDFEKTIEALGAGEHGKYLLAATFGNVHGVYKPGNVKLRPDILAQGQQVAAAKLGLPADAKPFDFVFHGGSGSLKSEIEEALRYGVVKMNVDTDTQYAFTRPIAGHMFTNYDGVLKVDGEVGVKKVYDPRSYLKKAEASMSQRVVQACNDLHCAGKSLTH
Mtb FBA inh conf: Mtb FBA inhibition, confirmed | AID 651616 | purified M. tuberculosis FBA, fluorescence read-out | inhibition, % at 1 µM | shares compounds with FBA Mtb inh | 5,600 compounds, 78% hits;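 further: 0% = vehicle wells and 100% = reference inhibitor wells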
GDH-TPI counter-2: GDH-TPI inhibition counter-screen for FBA inhibitors; shares compounds with FBA Mtb inh; GDH-TPI coupled enzyme counterscreen, fluorescence; inhibition, % at 1 µM; 5,600 compounds, 81% hits; in the data active means inhibition above about 10%
* marks the source's active call; other numbers are inactive results; ? = inconclusive; . = no result given; + = active, no number. Unless noted, no stated cut-off is given here; in the data, active means inhibition above about 27%; inactive means the rest.

SMILES | Mtb bLac sens | GDH-TPI counter-1 | Rv3671c protease | UGM FP inh | RecA intein inh | FBA Mtb inh | Mtb FBA inh conf | GDH-TPI counter-2
COC(=O)c1ccc(-c2ccc(CNCC(O)c3ccccc3)o2)cc1 (configuration not stated) | 8.9 | 13.6 | 8.2 | 1.4 | 5.9 | 36.1* | 125.6* | 105.6*
Cc1c(C)c2ccc(OC(C)C(=O)N3CC[C@@]4(O)CCCC[C@H]4C3)c(C)c2oc1=O (some centres not stated) | -0.2 | 8.8 | -4.3 | -1.6 | 2.0 | 69.2* | 53.3* | 41.2*
CCCS(=O)(=O)NC(=O)C1(C)CCN(C(=O)c2c(F)cccc2F)C1 (configuration not stated) | . | 12.9 | . | . | . | -1.9 | . | .
CCc1nnc(NC(=O)C2CCN(S(=O)(=O)Cc3ccccc3)CC2)s1 | -7.9 | 0.8 | 2.0 | -0.1 | . | 34.6* | 86.0* | 68.8*
CC(=O)OCCCNc1cc(Sc2ccc(Cl)cc2)c2nonc2c1[N+](=O)[O-] | 28.1 | 10.2 | 2.2 | -0.8 | 24.8 | 4.5 | . | .
CSCCC(NC(=O)c1ccc(Cl)cc1)C(=O)O (configuration not stated) | 3.4 | 2.2 | -2.2 | 1.7 | -0.8 | 4.3 | . | .
O=C(c1cc2c(=O)n3ccccc3nc2s1)N1CCOCC1 | -6.5 | 25.4 | -1.9 | 1.1 | -8.6 | 79.0* | + | +
CC1CCN(C(=O)Cn2c(=O)n(CCc3ccccc3)c(=O)c3ccccc32)CC1 | -14.7 | 3.1 | -6.3 | 1.4 | 2.1 | 3.1 | . | .
CCN(CC)C(C(=O)NC1CCCCC1)c1ccc(C)cc1 (configuration not stated) | -6.6 | 3.7 | -0.5 | 4.0 | 1.0 | -2.9 | . | .
COc1ccc(-c2cc3ccccc3n2CC(O)CN2CCN(CCO)CC2)cc1 (configuration not stated) | 1.1 | 3.4 | 3.0 | 0.3 | . | 32.6* | -7.5 | -4.6
Cc1cccc(-n2c(=O)[nH]c3c(C(N)=O)nc(CC(C)C)nc32)c1 | -7.3 | 9.4 | -0.8 | 2.8 | -3.2 | 45.5* | 93.9* | 76.1*
CSCCC(NC(=O)c1ccccc1)C(=O)O (configuration not stated) | 2.4 | 6.0 | -0.5 | 4.5 | 6.4 | 42.3* | . | +
CC(CCc1ccccc1)NC(=O)COC(=O)c1ccc([N+](=O)[O-])cc1 (configuration not stated) | 13.1 | -5.6 | 9.2 | -1.5 | 0.4 | 2.0 | . | .
CCCc1cc(=O)oc2cc(C)c(CN3CCCC3)c(O)c12 | 30.4 | 14.1 | -7.7 | -1.8 | -0.7 | 10.6 | . | .
Cc1cc(=O)oc2c(C)c(OCC(=O)N(C)C)ccc12 | -18.1 | 20.4 | 5.8 | 0.9 | . | 36.9* | 46.0* | 39.7*
CC(C)CN1Cc2cc(-c3ccccc3)ccc2-n2nncc2C1 | . | . | . | . | . | 31.1* | + | +
O=C(O)c1cc(-c2ccccc2)nc2ccccc12 | 1.8 | 19.8 | 5.5 | -1.9 | 3.8 | 8.5 | . | .
CCCCNC(=S)N(CCN(CC)CC)Cc1cc2cc3c(cc2[nH]c1=O)OCCO3 | 3.4 | -4.6 | -9.0 | 0.5 | -4.5 | 16.7 | . | .
COc1ccc2nc3oc(C(=O)N4CCC(C(N)=O)CC4)cc3cc2c1 | 2.7 | 26.5 | -8.1 | -1.5 | -1.8 | 98.2* | + | 153.8*
CC1=CC2=NC(=O)CC(C)(C(=O)N(CC(=O)NC3CCCC3)Cc3ccccc3)N2C=C1 (configuration not stated) | -4.3 | 8.0 | -0.9 | -1.4 | -2.7 | 69.1* | 9.4 | 4.1
C#CCn1c(=NC(=O)CN2C(=O)CCC2=O)sc2cccc(OC)c21 | -5.6 | 2.0 | 5.4 | 0.1 | -1.8 | 13.5 | . | .
CSc1ccc(/C=C/C(=O)OCC(=O)NC2CC2)cc1 | 1.0 | 24.5 | 0.7 | -3.8 | . | 46.5* | 95.1* | 67.6*
Cc1cc(C)c2c(n1)nn1c(C)c(CCC(=O)NCc3ccco3)c(C)nc21 | 0.7 | 1.9 | 2.6 | -0.9 | -3.0 | 30.2* | 71.2* | 47.6*
Oc1cccc(/C=N/Nc2nn3cnnc3c3ccccc23)c1 | -4.2 | 25.4 | -7.2 | 1.8 | -5.8 | 2.2 | . | .
CCc1nn(CC(=O)N2CCC(C)CC2)c(=O)c2cccn12 | 2.9 | -5.2 | 2.1 | -0.3 | -1.1 | -0.8 | . | .
SMILES | Mtb bLac sens | GDH-TPI counter-1 | Rv3671c protease | UGM FP inh | RecA intein inh | FBA Mtb inh | Mtb FBA inh conf | GDH-TPI counter-2
COc1cc(=O)n(C)c2c(O)cccc12 | 2.0 | 1.0 | -8.5 | -0.9 | -44.4 | -1.7 | . | .
CCCNC(=O)COC(=O)c1cc2c(=O)n3ccccc3nc2s1 | -1.7 | 5.0 | 7.0 | 1.0 | -207.5 | 76.5* | 10.1 | 2.5
CC(OC(=O)CCCN=C1NS(=O)(=O)c2ccccc21)C(=O)Nc1ccc(F)cc1Cl (configuration not stated) | -10.1 | 0.7 | 6.5 | 1.9 | -1.9 | -0.6 | . | .
Cc1ccc(C)c(CN2C(=O)c3ccccc3S(=O)c3ccc(C(=O)N4CCN(c5ccccn5)CC4)cc32)c1 (configuration not stated) | 30.9 | -6.0 | -5.0 | -0.2 | 16.7 | -3.8 | . | .
O=C(Nc1ccc2c(c1)CCCN2C(=O)c1cccs1)c1c(F)cccc1Cl | 79.8 | 24.1 | 7.8 | -2.0 | 7.1 | 98.8* | + | 199.5*
O=C(CCNC(=O)c1ccccc1Cl)Nc1ccc2c(c1)OCO2 | -0.3 | -3.5 | -2.0 | 3.4 | -1.6 | 2.2 | . | .
Cc1ccc(N=CC=C2OC(C)(C)C(C)(C)O2)c(C)c1 | 2.8 | -8.1 | 0.6 | -3.5 | -11.9 | 4.8 | . | .
Cc1cc(N2CCCC2)nc2ccc(NC(=S)NC(C)C)cc12 | -11.3 | 17.9 | 5.8 | 2.2 | -6.3 | 30.7* | 23.6 | 15.7*
CCC(C)C(=O)Nc1nnc(-c2cccs2)s1 (configuration not stated) | -2.1 | 10.5 | 3.2 | 3.3 | . | 32.5* | 51.0* | 46.9*
C/C(=N/NC(=O)CN1CCN(Cc2ccccc2Cl)CC1)c1ccco1 | 4.3 | 0.0 | 11.5 | 4.7 | 1.5 | 3.0 | . | .
COc1cccc(/C=C2\SC(=S)N(CCCC(=O)N3CCCCC3CCO)C2=O)c1 (configuration not stated) | 2.1 | 14.8 | -11.9 | 0.3 | 0.3 | -1.2 | . | .
c1coc(-c2ccnc(-n3cccc3)n2)c1 | 5.5 | 1.9 | 5.4 | . | -1.3 | 31.2* | 147.4* | 128.9*
c1ccc(-c2noc(-c3cccc4ccccc34)n2)nc1 | 90.7 | -3.9 | -11.3 | 4.3 | -0.6 | 45.5* | + | +
Cc1cc(=O)oc2c(C)c(OCC(=O)N3CCN(C(=O)C4COc5ccccc5O4)CC3)ccc12 (configuration not stated) | 68.9 | 16.5 | -7.0 | 1.4 | -0.8 | 32.2* | 135.8* | 118.2*
COC(=O)CSc1nc2nc(-c3cccs3)cc(C(F)(F)F)c2c(=O)[nH]1 | -0.4 | -4.4 | -1.1 | 2.0 | -1.3 | 7.4 | . | .
O=C(Cc1ccccc1)Nc1nnc(-c2cccs2)s1 | 3.0 | 22.8 | 5.9 | -3.8 | -1.8 | 68.0* | 106.3* | 82.8*
O=C(NCCO)c1cc2c([nH]c3ccccc32)c(-c2ccccc2)n1 | 2.0 | 18.0 | -5.9 | -1.9 | -1.2 | 24.0 | . | .
Cc1cc(-n2c(C)cc(C(=O)COc3ccc4ccc(=O)oc4c3)c2C)no1 | 99.3 | 2.8 | -7.4 | -1.1 | -1.0 | 28.3* | 59.8* | 59.1*
O=C(NCc1ccc2c(c1)OCO2)c1ccc(Br)s1 | 5.8 | -12.0 | -5.3 | 2.6 | 0.1 | -5.9 | . | .
CC1CCN(C(c2cc3cc4c(cc3[nH]c2=O)OCO4)c2nnnn2CC2CCCO2)CC1 (configuration not stated) | -2.5 | 6.5 | 1.6 | 1.2 | -4.3 | 3.5 | . | .
COc1ccc(-c2nc(C(N)=O)c3[nH]c(=O)n(-c4cccc(C)c4)c3n2)c(OC)c1 | -1.0 | 15.6 | 0.3 | 3.6 | 0.2 | 4.0 | . | .
